Screening results as filed in PubChem.
FEN1 inhibitor: human FEN1 inhibition; P39748; Recombinant FEN1 flap cleavage, fluorescence, 15 min; Potency, µM (highest dose often 114 µM), without a hit: at the top dose activity change, negative = inhibition, most hits filed as inhibitors; actives 0.35% (n = 390,000); further: on the % scale 0 is the no-effect control and ±100 the full control effect; nearly all actives have a fitted effect of over 65% in size
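Reaction started by adding substrate (50 nM final) to 10 nM enzyme after 15 min room-temperature compound preincubation. Reads at 0 and 15 min, with data normalized and fitted to a four-parameter Hill equation.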
Pol iota inh: inhibitors of human DNA polymerase iota; Pol iota fluorescent replication assay, 10 min; Potency, µM (doses to about 115 µM), for inactives: at the highest dose activity, negative = inhibition, most hits filed as inhibitors; actives 1% (n = 390,000); AID 588590
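Pol iota at 10 nM preincubated 15 min with compounds at room temperature; reaction started with fluorescent substrate, 50 nM final. Fluorescence read kinetically at 0 and 10 min; buffer-only wells as negative control.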
WRN inhibitor: inhibitors of human WRN helicase; WRN helicase unwinding, fluorescent forked duplex, kinetic; AID 651768; Q14191; Potency, µM (series often up to 114 µM), for the others: top-dose activity change, negative = inhibition, hits mostly inhibitors; actives 0.46% (n = 360,000); further: on the % scale 0 is the no-effect control and ±100 the full control effect; nearly all actives have a fitted effect of over 55% in size
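Enzyme (20 nM final) and test compound sit together 15 min at room temperature before substrate addition. Substrate is a single-forked duplex oligonucleotide (100 nM) labelled with fluorophore and quencher, with 2 mM ATP; helicase unwinding raises red fluorescence, read kinetically.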
POLB inh: inhibitors of human DNA polymerase beta; Potency, µM (series often up to 114 µM), without a hit: at the highest dose activity change, negative = inhibition, most hits filed as inhibitors; actives 1.3% (n = 340,000); P06746; AID 485314; Pol beta primer extension/strand displacement, fluorescence kinetic; further: on the % scale 0 is the no-effect control and ±100 the full control effect
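Pol beta (10 nM) and compounds were preincubated 15 min at room temperature, then 50 nM substrate (final) started primer extension/strand displacement. Reads were taken at 0 and 10 min; concentration-response data were fitted to a four-parameter Hill equation.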
Pol eta inh: inhibitors of human DNA polymerase eta; AID 588591; recombinant Pol eta, fluorescent DNA replication assay; actives 1.2% (n = 390,000); Q9Y253; Potency, µM (series often up to 114 µM), inactives show top-dose activity change, negative = inhibition, usual class: inhibitors; further: on the % scale 0 is the no-effect control and ±100 the full control effect
Target sequence (Q9Y253 whole entry, looked up): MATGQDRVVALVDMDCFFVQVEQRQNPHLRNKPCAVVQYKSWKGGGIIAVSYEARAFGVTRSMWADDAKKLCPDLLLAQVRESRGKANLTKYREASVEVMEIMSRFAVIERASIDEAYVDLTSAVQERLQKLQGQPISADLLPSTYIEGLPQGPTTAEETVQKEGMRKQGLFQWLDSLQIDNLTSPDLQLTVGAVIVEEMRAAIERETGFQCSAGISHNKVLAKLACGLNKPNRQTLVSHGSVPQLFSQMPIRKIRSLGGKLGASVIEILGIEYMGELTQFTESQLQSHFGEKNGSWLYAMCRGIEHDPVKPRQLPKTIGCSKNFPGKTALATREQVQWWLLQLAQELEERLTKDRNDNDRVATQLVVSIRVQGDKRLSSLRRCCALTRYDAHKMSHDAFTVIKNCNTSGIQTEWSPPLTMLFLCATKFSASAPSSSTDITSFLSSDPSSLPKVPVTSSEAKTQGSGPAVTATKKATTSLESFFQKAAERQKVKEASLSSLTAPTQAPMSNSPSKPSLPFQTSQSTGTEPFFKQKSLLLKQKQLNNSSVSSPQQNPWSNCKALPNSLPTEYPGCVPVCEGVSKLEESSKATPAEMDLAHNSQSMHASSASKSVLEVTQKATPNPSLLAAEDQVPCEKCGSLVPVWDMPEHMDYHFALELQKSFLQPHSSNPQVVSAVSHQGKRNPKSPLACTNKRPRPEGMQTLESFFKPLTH
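Fluorescent replication assay: 50 nM final substrate added after a 15 min room-temperature compound preincubation with 10 nM enzyme. Signal taken at 0 min and again at 10 min.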
Pol kappa inh: DNA polymerase kappa (human) inhibition; AID 588579; Potency, µM (series often up to 107 µM), without a hit: at the highest dose activity, negative = inhibition, most hits filed as inhibitors; purified Pol kappa, fluorescent DNA synthesis assay, 10 min; Q9UBT6; actives 0.53% (n = 400,000); further: on the % scale 0 is the no-effect control and ±100 the full control effect
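10 nM Pol kappa was preincubated with compounds for 15 min at room temperature. Reaction started with 50 nM (final) substrate. Fluorescence read kinetically at 0 and 10 min.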
* hit, by the source's call; ? = inconclusive; . = no result given; [ ] = dose if it differs, or a comment. Only some compounds are listed: those with a hit (about 2.4% of all), similar ones and a draw of the others. The call rests on the fitted dose curve; in most records, active means well fitted curve in the direction sought with a large enough effect; inconclusive means small, poorly fitted or top-dose-only effect, or another doubt; inactive means no such curve, though single readings can be large; an effect the other way counts as inactive or inconclusive. Potency means the concentration at half of the fitted maximal effect.

SMILES | FEN1 inhibitor | Pol iota inh | WRN inhibitor | POLB inh | Pol eta inh | Pol kappa inh
Cc1sc(-n2cccc2)c(C(=O)O)c1C | -2% | ? | -24%[57.1 µM] | ? | 89µM* | -32%
CC[C@H](C)[C@H](N)C(=O)N[C@@H](CCCNC(=N)N)C(=O)N[C@@H](CCC(N)=O)C(=O)NCC(=O)N1CCC[C@H]1C(=O)N[C@@H](CCCCN)C(=O)N[C@@H](CCC(=O)O)C(=O)N1CCC[C@H]1C(=O)N[C@@H](Cc1ccccc1)C(=O)N[C@@H](CCCNC(=N)N)C(=O)N[C@@H](CC(=O)O)C(=O)N[C@@H](Cc1ccc(O)cc1)C(=O)N[C@H](C(=O)N[C@@H](CC(=O)O)C(=O)N[C@@H](CCCNC(=N)N)C(=O)N[C@@H](Cc1ccccc1)C(=O)N[C@@H](Cc1ccc(O)cc1)C(=O)N[C@@H](CCCCN)C(=O)N[C@H](C(=O)N[C@@H](CC(C)C)C(=O)O)[C@@H](C)O)C(C)C | . | . | . | . | . | 16%[60.1 µM]
CC(C)n1c(=S)[nH]c2c1c(=O)[nH]c(=O)n2C | 14% | 19% | 89µM* | 21% | -19% | -13%
Cc1ccc(N2C(=O)/C(=C\c3ccco3)SC2=S)cc1 | -1% | ? | ? | 45µM* | ? | 79µM*
O=C(N/N=C/c1ccncc1)c1ccc(-n2cccc2)cc1 | -1% | 79µM* | 3% | 40µM* | -9% | -2%
COc1ccc(NC(=S)NCCCCCC(=O)C[N+](=O)[O-])cc1 | 1% | ? | -7%[11.6 µM] | -1% | 79µM* | -4%
O=C(O)c1ccc(CN2C(=O)c3cccc4c([N+](=O)[O-])ccc(c34)C2=O)cc1 | -8% | ? | 8% | ? | 22µM* | -6%
O=C(CSCc1nc2scc(-c3cccs3)c2c(=O)[nH]1)Nc1ccccn1 | -4% | -27% | -30% | -8% | -11% | -13%
CCc1ccc(CN(Cc2ccco2)C(=O)COc2ccc(Cl)cc2C)cc1 | -18% | 1% | . | -24% | -11% | -18%
N/C(=N\N=C\c1ccc(Cl)cc1)N/N=C/c1ccc(Cl)cc1 | . | . | . | . | . | 3%[19.4 µM]
COc1ccc(C2=CC3=C(Br)C(=O)C(C)(OC(=O)c4ccco4)C(=O)C3=CO2)cc1 (configuration not stated) | 40µM* | 18µM* | 45µM* | 20µM* | ? | 79µM*
NC(=O)[C@H]1CC2(CC(c3cccc(NC(=O)[C@H]4CCC(=O)N4)c3)=NO2)CN1C(=O)c1ccccc1 (some centres not stated) | 79µM* | ? | -7%[11.6 µM] | -25% | -9% | -8%
CC1Cc2ccccc2N1C(=O)COC(=O)c1ccc(N(C)C)cc1 (configuration not stated) | -9% | 13µM* | 56µM* | . | 7.9µM* | 50µM*
N#C/C(=C(/O)CCl)c1nc(-c2ccccc2)cs1 | -6% | ? | -18% | ? | 40µM* | -15%
CCOC(=O)COc1ccc(Br)cc1/C=C\c1[nH]c(=O)[nH]c(=O)c1[N+](=O)[O-] | -25% | 89µM* | -7%[11.6 µM] | ? | 13µM* | -4%
Nc1cccc2nc3ccccc3cc12 | -2% | -15% | 2% | 8.9µM* | 14% | 8%
O=C(Nc1ccc(F)c(Cl)c1)N1CCC(CN2CCc3ccccc3C2)CC1 | -15% | 1% | . | 0% | -15% | -15%
O=C(NCC(=O)N1CCN(c2ccccc2O)CC1)c1ccco1 | 4% | 79µM* | -19% | -23% | -19% | -31%
Cc1ccccc1CNC(=O)C1CCCN(c2nnc(C)c3c(C)n(-c4ccccc4)nc23)C1 (configuration not stated) | ? | 2% | -11%[57.1 µM] | ? | ? | -11%
CC[n+]1c(/C=C/c2ccc(N(C)C)cc2)ccc2ccccc21 | 50µM* | -23% | ? | 28µM* | ? | -36%
O=C(C[N+]1(CC(O)c2ccccc2)CCCCC1)c1ccccc1 (configuration not stated) | 45% | -21% | . | . | . | -11%
O=C(O)c1cccc(NC2=C(Cl)C(=O)c3ccccc3C2=O)c1 | -12% | ? | -11%[11.6 µM] | -8% | 79µM* | -88%
ONCc1ccccc1 | . | . | . | . | . | 8%[60.1 µM]
O=Cc1ccc(-c2nc3ccccc3s2)o1 | -18% | 29% | -16% | -22% | -7% | -12%
COc1cc(C(=O)Nc2ccc(C)c(S(=O)(=O)N(C)C)c2)ccc1OCC(=O)N1CCOCC1 | 1% | 50µM* | 3%[11.6 µM] | . | ? | -9%
SMILES | FEN1 inhibitor | Pol iota inh | WRN inhibitor | POLB inh | Pol eta inh | Pol kappa inh
COC(=O)CCC(=O)OC1(C)C(=O)C=C2C=C3CCCN3C=C2C1=O (configuration not stated) | ? | ? | -3% | -26% | 50µM* | ?
CN1C(=O)/C(=C/c2ccccc2OCc2ccc(C(=O)O)cc2)NC1=S | -19% | ? | -4% | -1% | -15% | -13%
O=C(NCc1ccco1)C(c1ccc(F)cc1)N(CC1CCCO1)C(=O)Cn1nnc2ccccc21 (configuration not stated) | -14% | 16% | 1% | 0.32µM* | -17% | -6%
Cn1cccc1Cc1nnc(SCC(=O)NCc2ccco2)n1CCc1ccccc1 | 0% | 22µM* | ? | ? | -29% | ?
O=C(Nc1ccc2nc(-c3cccs3)c(-c3cccs3)nc2c1)N1CCCCC1 | -20% | 24% | . | . | . | -45%
Nc1nn2c(C(F)(F)F)cc(=O)[nH]c2c1N=Nc1cccc(F)c1 | -3% | 25% | 4% | 35% | -7% | -4%
CCOc1ccc(N=C2NC(=O)/C(=C/C(=O)OC)S2)cc1 | 4% | -6% | -20% | 58% | -13% | -17%
Cc1c(N)cc(S(=O)(=O)O)cc1NC(=O)c1cccc([N+](=O)[O-])c1 | 6% | ? | -3% | . | 28µM* | -22%
COc1ccccc1C(=O)NC1(C(F)(F)F)NC(=O)N(CCc2ccccc2)C1=O (configuration not stated) | -9% | 79µM* | . | 4% | -8% | -9%
O=C(Nc1cccc(NC(=O)c2ccc(Br)o2)n1)c1ccc(Br)o1 | -6% | 14µM* | ? | 26% | ? | -11%
COc1cccc2sc(Nc3nc4ccc(NC(C)=O)cc4s3)nc12 | ? | 16µM* | ? | ? | ? | 45µM*
O=C1c2ccccc2C(=O)N1c1cccc(N2C(=O)c3ccccc3C2=O)n1 | -5% | 12% | . | . | . | 1%
Cc1cc(N/N=C/c2ccc([N+](=O)[O-])o2)nc2ccccc12 | -11% | -3% | -1% | -26% | -9% | -28%
O=C(CSc1nnnn1-c1ccccc1)NC(=O)NCc1ccco1 | -7% | 20µM* | -20%[11.6 µM] | 40µM* | 8.9µM* | ?
CC(C)NC(=O)COC(=O)c1ccccc1OCC(=O)Nc1ccc(Br)cc1 | -4% | -23% | . | . | . | 11%
COc1cc2c(NC3CCN(C)CC3)nc(N3CCCN(C)CC3)nc2cc1OCC1CCCNC1 (configuration not stated) | 20µM* | -22% | . | . | . | -17%
CN(C)c1ccc(C=Nc2cncc3ccccc23)cc1 | 3% | 20% | . | . | . | -6%
COc1ccc(/C=C/c2ccnc3ccccc23)c(OC)c1 | -6% | 7% | . | . | . | -17%
N/C(=N\OS(=O)(=O)c1ccccc1)c1ccncc1 | -3% | 20µM* | -2% | 22% | -5% | 2%
